Assay results taken from paper PMC5540273 (PLoS ONE, 2017).
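Also: KINOMEscan kinase panel screen.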

The molecules below were run on MAK. Details: concentration: 1 μM, replicates: in singlicate; n = 1.
With `CCc1nc(-c2cccc(C)c2)c(-c2ccnc(NCc3ccccc3)c2)s1` the “%Inh” value was 26%. For `O=c1cc(N2CCOCC2)nc2n(Cc3cccc4ccccc34)ccn12` [GSK2333389], the “%Inh” value was 0%. `CN1c2ccc(NCc3ccc(F)cc3)cc2-c2c(cnn2C)S1(=O)=O` was tested, and the “%Inh” value was 0%. In the case of `NCCNS(=O)(=O)c1ccc(-c2ccnc3[nH]ccc23)cc1` [GSK977617], the “%Inh” value is reported as 0%. `Cc1ccc(NC(=O)c2ccnc(N3CCN(C)CC3)c2)cc1-c1ccc(C(=O)NCC2CC2)cc1` [GW775604] was tested, and the “%Inh” value was 0%. In the case of `Cc1ccc(C(=O)NCC(N)=O)cc1-n1c(C)cc(OCc2ccc(F)cc2F)c(Br)c1=O`, the “%Inh” value is reported as 11%. For `COCCNC(=O)c1ccc(-c2cc(C(=O)NC3CC3)cc(F)c2C)cc1` [GW868318], the “%Inh” value was 36%. In the case of `COc1ccc(Nc2ncc(C#N)c(Nc3ccccc3C(N)=O)n2)cc1N1CCN(C)CC1.Cl` [GSK1558669], the “%Inh” value is reported as 66%. In the case of `COc1ccc(S(=O)(=O)NC2CCN(c3cc(C)nc(Nc4cccc(C#N)c4)n3)CC2)cc1.O=C(O)C(F)(F)F` [GSK1653539], the “%Inh” value is reported as 19%. With `COc1ccc(Nc2nccc(N3CCC(NC(=O)Nc4cc(C)ccc4C)C3)n2)cc1` (stereo not drawn) [GSK1379741] the “%Inh” value was 28%. `CC(C)(C)n1cnc2c(N)ncnc21` [SKF-97359] was tested, and the “%Inh” value was 0%. In the case of `COc1cc2ncn(-c3cc(OCc4sccc4Cl)c(C(N)=O)s3)c2cc1OC` [GSK448459], the “%Inh” value is reported as 7%. For `COC(=O)Nc1nc2cc(Oc3ccc(NC(=O)Nc4cc(F)ccc4F)cc3)ccc2[nH]1.Cl` [GW701424], the “%Inh” value was 18%. `Cc1c2ccc(N(C)c3ccnc(Nc4cccc(S(N)(=O)=O)c4)n3)cc2nn1Cc1ccccc1.Cl.Cl` [GW787226] was tested, and the “%Inh” value was 0%. With `O=C(NCCNc1ccnc(Nc2ccc(F)cc2)n1)c1cc2ccccc2s1` [GSK1379874] the “%Inh” value was 23%. `CCn1cnc2c(N)ncnc21` [GW345098] was tested, and the “%Inh” value was 0%. In the case of `O=C1Cc2cc(Nc3nc(NCc4cccc(S(=O)(=O)C(F)(F)F)c4)ncc3C(F)(F)F)ccc2N1`, the “%Inh” value is reported as 15%. For `Cl.Oc1cccc(Nc2ccnc3cc(-c4ccncc4)ccc23)c1` [GW494601], the “%Inh” value was 61%. `Cn1cc(-c2ccc3c(c2)CCN3C(=O)Cc2ccccc2Cl)c2c(N)ncnc21` [GSK2608885] was tested, and the “%Inh” value was 16%. `NS(=O)(=O)CCc1cccc(Nc2nccc(-c3c(-c4cccc(NC(=O)c5c(F)cccc5F)c4)nn4ccccc34)n2)c1` [GSK336735] was tested, and the “%Inh” value was 22%. For `O=c1cc(N2CCOCC2)nc2n(Cc3cccc(Cl)c3Cl)c(C3CC3)nn12` [GSK2358994], the “%Inh” value was 0%. `COc1ccc(COc2cc(-n3cnc4ccccc43)sc2C(N)=O)cc1` [GSK1024304] was tested, and the “%Inh” value was 0%. In the case of `c1ccc(-c2n[nH]cc2-c2ccnc3ccccc23)nc1` [GW271431], the “%Inh” value is reported as 17%. With `CN(C1=C(c2ccccc2)C(=O)NC1=O)c1ccccc1` [SB-334860] the “%Inh” value was 20%. `COc1ccc(CNC(=O)NC2CCN(c3ccnc(Nc4ccc(OC)cc4)n3)C2)cc1` (stereo not drawn) [GSK1379727] was tested, and the “%Inh” value was 7%. With `COc1cc2c(cc1OC[C@@H](O)CO)ncc1c3ccc(C#N)cc3[nH]c21` the “%Inh” value was 0%. In the case of `c1ccc(-c2cc(-c3c[nH]nc3-c3ccccn3)ccn2)cc1` [GW576604], the “%Inh” value is reported as 0%. In the case of `Cc1cccc(-c2nc(-c3ccc(S(C)(=O)=O)cc3)sc2-c2ccncc2)c1`, the “%Inh” value is reported as 17%. For `Cc1cccc(Cn2ccn3c(=O)cc(N4CCOCC4)nc23)c1` [GSK2297542], the “%Inh” value was 32%. For `Fc1ccc(-c2nn3c(OCC(F)(F)F)cccc3c2-c2ccncc2)cc1` [GW514784], the “%Inh” value was 31%. For `N#Cc1c(N2CCOCC2)sc(-c2ccn[nH]2)c1-c1ccc(Cl)cc1`, the “%Inh” value was 12%. For `COc1cc2c(cc1OCCN1CCN(C)CC1)ncc1c3ccc(C#N)cc3[nH]c21`, the “%Inh” value was 21%. With `CC(=O)Nc1ccc(COc2ccc(Nc3ccnc4cc(-c5ccccn5)ccc34)cc2)cc1.Cl` [GW440148] the “%Inh” value was 43%. `[2H]C([2H])(c1cccc(C(F)(F)F)c1C)n1ccn2c(=O)nc(N3CCOCC3)cc12` [GSK2336394] was tested, and the “%Inh” value was 17%. With `COc1ccc(Nc2nccc(N3CCC(NC(=O)Nc4cccc(C(C)=O)c4)C3)n2)cc1` (stereo not drawn) [GSK1379731] the “%Inh” value was 29%.

What follows are molecules tested on MAP3K15. Details: concentration: 1 μM, replicates: in singlicate; n = 1.
With `CCc1nc(-c2cccc(C)c2)c(-c2ccnc(NCc3ccccc3)c2)s1` the “%Inh” value was 3%. For `O=c1cc(N2CCOCC2)nc2n(Cc3cccc4ccccc34)ccn12` [GSK2333389], the “%Inh” value was 0%. With `CN1c2ccc(NCc3ccc(F)cc3)cc2-c2c(cnn2C)S1(=O)=O` the “%Inh” value was 0%. For `Cc1ccc(NC(=O)c2ccnc(N3CCN(C)CC3)c2)cc1-c1ccc(C(=O)NCC2CC2)cc1` [GW775604], the “%Inh” value was 0%. For `Cc1ccc(C(=O)NCC(N)=O)cc1-n1c(C)cc(OCc2ccc(F)cc2F)c(Br)c1=O`, the “%Inh” value was 0%. With `COCCNC(=O)c1ccc(-c2cc(C(=O)NC3CC3)cc(F)c2C)cc1` [GW868318] the “%Inh” value was 24%. In the case of `COc1ccc(Nc2ncc(C#N)c(Nc3ccccc3C(N)=O)n2)cc1N1CCN(C)CC1.Cl` [GSK1558669], the “%Inh” value is reported as 73%. `COc1ccc(S(=O)(=O)NC2CCN(c3cc(C)nc(Nc4cccc(C#N)c4)n3)CC2)cc1.O=C(O)C(F)(F)F` [GSK1653539] was tested, and the “%Inh” value was 0%. For `COc1ccc(Nc2nccc(N3CCC(NC(=O)Nc4cc(C)ccc4C)C3)n2)cc1` (stereo not drawn) [GSK1379741], the “%Inh” value was 0%. `CC(C)(C)n1cnc2c(N)ncnc21` [SKF-97359] was tested, and the “%Inh” value was 0%. In the case of `COc1cc2ncn(-c3cc(OCc4sccc4Cl)c(C(N)=O)s3)c2cc1OC` [GSK448459], the “%Inh” value is reported as 0%. In the case of `COC(=O)Nc1nc2cc(Oc3ccc(NC(=O)Nc4cc(F)ccc4F)cc3)ccc2[nH]1.Cl` [GW701424], the “%Inh” value is reported as 0%. `Cc1c2ccc(N(C)c3ccnc(Nc4cccc(S(N)(=O)=O)c4)n3)cc2nn1Cc1ccccc1.Cl.Cl` [GW787226] was tested, and the “%Inh” value was 0%. For `O=C(NCCNc1ccnc(Nc2ccc(F)cc2)n1)c1cc2ccccc2s1` [GSK1379874], the “%Inh” value was 0%. In the case of `CCn1cnc2c(N)ncnc21` [GW345098], the “%Inh” value is reported as 6%. With `O=C1Cc2cc(Nc3nc(NCc4cccc(S(=O)(=O)C(F)(F)F)c4)ncc3C(F)(F)F)ccc2N1` the “%Inh” value was 21%. For `Cl.Oc1cccc(Nc2ccnc3cc(-c4ccncc4)ccc23)c1` [GW494601], the “%Inh” value was 0%. With `Cn1cc(-c2ccc3c(c2)CCN3C(=O)Cc2ccccc2Cl)c2c(N)ncnc21` [GSK2608885] the “%Inh” value was 0%. With `NS(=O)(=O)CCc1cccc(Nc2nccc(-c3c(-c4cccc(NC(=O)c5c(F)cccc5F)c4)nn4ccccc34)n2)c1` [GSK336735] the “%Inh” value was 5%. With `O=c1cc(N2CCOCC2)nc2n(Cc3cccc(Cl)c3Cl)c(C3CC3)nn12` [GSK2358994] the “%Inh” value was 0%. For `COc1ccc(COc2cc(-n3cnc4ccccc43)sc2C(N)=O)cc1` [GSK1024304], the “%Inh” value was 0%. With `c1ccc(-c2n[nH]cc2-c2ccnc3ccccc23)nc1` [GW271431] the “%Inh” value was 0%. With `CN(C1=C(c2ccccc2)C(=O)NC1=O)c1ccccc1` [SB-334860] the “%Inh” value was 0%. `COc1ccc(CNC(=O)NC2CCN(c3ccnc(Nc4ccc(OC)cc4)n3)C2)cc1` (stereo not drawn) [GSK1379727] was tested, and the “%Inh” value was 0%. For `COc1cc2c(cc1OC[C@@H](O)CO)ncc1c3ccc(C#N)cc3[nH]c21`, the “%Inh” value was 42%. In the case of `c1ccc(-c2cc(-c3c[nH]nc3-c3ccccn3)ccn2)cc1` [GW576604], the “%Inh” value is reported as 0%. `Cc1cccc(-c2nc(-c3ccc(S(C)(=O)=O)cc3)sc2-c2ccncc2)c1` was tested, and the “%Inh” value was 9%. `Cc1cccc(Cn2ccn3c(=O)cc(N4CCOCC4)nc23)c1` [GSK2297542] was tested, and the “%Inh” value was 0%. `Fc1ccc(-c2nn3c(OCC(F)(F)F)cccc3c2-c2ccncc2)cc1` [GW514784] was tested, and the “%Inh” value was 0%. For `N#Cc1c(N2CCOCC2)sc(-c2ccn[nH]2)c1-c1ccc(Cl)cc1`, the “%Inh” value was 45%. In the case of `COc1cc2c(cc1OCCN1CCN(C)CC1)ncc1c3ccc(C#N)cc3[nH]c21`, the “%Inh” value is reported as 61%. `CC(=O)Nc1ccc(COc2ccc(Nc3ccnc4cc(-c5ccccn5)ccc34)cc2)cc1.Cl` [GW440148] was tested, and the “%Inh” value was 2%. For `[2H]C([2H])(c1cccc(C(F)(F)F)c1C)n1ccn2c(=O)nc(N3CCOCC3)cc12` [GSK2336394], the “%Inh” value was 0%. `COc1ccc(Nc2nccc(N3CCC(NC(=O)Nc4cccc(C(C)=O)c4)C3)n2)cc1` (stereo not drawn) [GSK1379731] was tested, and the “%Inh” value was 0%.
